According to the supplement of paper PMC10849652:
About 7,900 targets were measured; listed, in parts, are those with a hit and a random draw of the rest. About 0.6% of all pairs of compound and target were hits. Unmarked numbers belong to inactive results.

Compound: c1ccc([C@@H]2C[C@H]2NC2CCNCC2)cc1
Assay: log2 fold change, soluble protein after heating vs DMSO (PISA); higher = thermal stabilisation; K562 cells, 10 uM, 30 min; active = over 0.2 and 3.5 SD of the protein, either way, in both replicates (recomputed)
Summary of the method: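 Soluble protein was quantified by TMTpro 16plex LC-MS/MS after channel sums were equalised. It was obtained as the supernatant after 21,000xg for 90 min from pooled aliquots of K562 cells (2×10^6 cells/mL, 10 μM compound, 30 min) heated for 3 min across 48°C-58°C and extracted in PBS with 0.5% NP-40 at 4°C. Thermal stability values are relative to control samples and come from duplicates. They are given as log2 fold changes.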

Sequence of UniProt Q96I24 (Q96I24 whole entry, looked up): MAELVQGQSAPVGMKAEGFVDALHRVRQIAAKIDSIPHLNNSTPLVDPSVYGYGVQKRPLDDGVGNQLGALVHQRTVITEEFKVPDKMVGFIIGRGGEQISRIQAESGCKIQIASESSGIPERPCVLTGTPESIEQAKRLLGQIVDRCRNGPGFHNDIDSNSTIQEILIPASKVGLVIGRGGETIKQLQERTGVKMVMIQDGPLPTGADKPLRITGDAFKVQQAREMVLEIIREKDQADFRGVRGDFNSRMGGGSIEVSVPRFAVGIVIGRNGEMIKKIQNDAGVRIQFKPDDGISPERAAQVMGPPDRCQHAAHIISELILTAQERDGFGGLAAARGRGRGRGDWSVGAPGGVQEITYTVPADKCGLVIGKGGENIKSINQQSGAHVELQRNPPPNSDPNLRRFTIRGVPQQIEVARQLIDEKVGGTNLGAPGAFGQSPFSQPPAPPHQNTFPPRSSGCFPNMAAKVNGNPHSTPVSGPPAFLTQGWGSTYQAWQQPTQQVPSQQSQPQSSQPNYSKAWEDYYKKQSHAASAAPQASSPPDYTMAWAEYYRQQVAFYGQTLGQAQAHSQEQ
Sequence of UniProt Q92769 (Q92769 whole entry, looked up): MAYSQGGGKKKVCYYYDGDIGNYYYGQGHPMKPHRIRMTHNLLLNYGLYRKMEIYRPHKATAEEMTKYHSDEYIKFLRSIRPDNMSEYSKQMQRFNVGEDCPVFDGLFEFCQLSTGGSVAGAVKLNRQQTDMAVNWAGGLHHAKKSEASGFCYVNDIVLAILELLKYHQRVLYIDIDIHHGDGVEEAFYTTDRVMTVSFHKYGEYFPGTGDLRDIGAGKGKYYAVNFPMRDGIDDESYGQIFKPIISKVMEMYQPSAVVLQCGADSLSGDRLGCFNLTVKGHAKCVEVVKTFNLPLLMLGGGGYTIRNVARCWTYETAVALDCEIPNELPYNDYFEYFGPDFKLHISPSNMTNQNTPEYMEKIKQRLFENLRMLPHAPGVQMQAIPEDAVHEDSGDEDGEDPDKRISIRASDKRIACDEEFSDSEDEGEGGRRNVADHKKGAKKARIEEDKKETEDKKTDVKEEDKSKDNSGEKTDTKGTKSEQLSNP
Sequence of UniProt Q9BTY2 (Q9BTY2 whole entry, looked up): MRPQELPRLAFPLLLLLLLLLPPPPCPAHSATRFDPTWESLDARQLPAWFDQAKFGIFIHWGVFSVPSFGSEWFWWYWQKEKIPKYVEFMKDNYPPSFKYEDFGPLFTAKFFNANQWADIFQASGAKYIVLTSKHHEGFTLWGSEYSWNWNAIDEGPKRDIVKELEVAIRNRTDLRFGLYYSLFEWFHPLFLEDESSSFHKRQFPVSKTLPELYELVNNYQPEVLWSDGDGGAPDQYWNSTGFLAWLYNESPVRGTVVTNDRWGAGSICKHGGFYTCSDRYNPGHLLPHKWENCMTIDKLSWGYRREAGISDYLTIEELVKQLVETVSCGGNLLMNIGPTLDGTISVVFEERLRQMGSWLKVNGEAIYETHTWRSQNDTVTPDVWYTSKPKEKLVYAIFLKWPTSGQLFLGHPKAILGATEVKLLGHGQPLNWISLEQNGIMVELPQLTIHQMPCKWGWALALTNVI
Sequence of UniProt Q9H6D7 (Q9H6D7 whole entry, looked up): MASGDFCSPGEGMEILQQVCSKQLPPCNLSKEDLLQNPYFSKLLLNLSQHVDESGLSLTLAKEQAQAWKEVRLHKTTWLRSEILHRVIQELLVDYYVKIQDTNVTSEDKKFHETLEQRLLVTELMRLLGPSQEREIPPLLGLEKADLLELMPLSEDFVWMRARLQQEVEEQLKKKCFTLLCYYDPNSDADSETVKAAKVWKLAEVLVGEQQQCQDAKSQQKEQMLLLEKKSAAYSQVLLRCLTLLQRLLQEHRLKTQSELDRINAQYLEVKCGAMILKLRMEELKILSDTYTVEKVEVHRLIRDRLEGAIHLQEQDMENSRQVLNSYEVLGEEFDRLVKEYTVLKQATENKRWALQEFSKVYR
Sequence of UniProt Q01628 (Q01628 whole entry, looked up): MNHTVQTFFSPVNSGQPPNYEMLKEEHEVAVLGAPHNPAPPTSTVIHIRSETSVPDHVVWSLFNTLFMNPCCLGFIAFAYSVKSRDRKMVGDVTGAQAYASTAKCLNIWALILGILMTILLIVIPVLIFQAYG
Sequence of UniProt P29084 (P29084 whole entry, looked up): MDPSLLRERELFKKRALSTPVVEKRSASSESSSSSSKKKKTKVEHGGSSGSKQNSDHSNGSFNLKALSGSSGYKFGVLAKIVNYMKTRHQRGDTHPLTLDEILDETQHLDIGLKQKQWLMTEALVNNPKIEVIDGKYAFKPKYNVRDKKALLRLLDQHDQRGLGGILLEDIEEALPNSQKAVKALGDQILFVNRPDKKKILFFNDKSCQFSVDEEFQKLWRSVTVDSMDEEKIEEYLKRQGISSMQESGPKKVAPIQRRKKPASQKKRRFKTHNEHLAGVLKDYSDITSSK
Sequence of UniProt Q92538 (Q92538 whole entry, looked up): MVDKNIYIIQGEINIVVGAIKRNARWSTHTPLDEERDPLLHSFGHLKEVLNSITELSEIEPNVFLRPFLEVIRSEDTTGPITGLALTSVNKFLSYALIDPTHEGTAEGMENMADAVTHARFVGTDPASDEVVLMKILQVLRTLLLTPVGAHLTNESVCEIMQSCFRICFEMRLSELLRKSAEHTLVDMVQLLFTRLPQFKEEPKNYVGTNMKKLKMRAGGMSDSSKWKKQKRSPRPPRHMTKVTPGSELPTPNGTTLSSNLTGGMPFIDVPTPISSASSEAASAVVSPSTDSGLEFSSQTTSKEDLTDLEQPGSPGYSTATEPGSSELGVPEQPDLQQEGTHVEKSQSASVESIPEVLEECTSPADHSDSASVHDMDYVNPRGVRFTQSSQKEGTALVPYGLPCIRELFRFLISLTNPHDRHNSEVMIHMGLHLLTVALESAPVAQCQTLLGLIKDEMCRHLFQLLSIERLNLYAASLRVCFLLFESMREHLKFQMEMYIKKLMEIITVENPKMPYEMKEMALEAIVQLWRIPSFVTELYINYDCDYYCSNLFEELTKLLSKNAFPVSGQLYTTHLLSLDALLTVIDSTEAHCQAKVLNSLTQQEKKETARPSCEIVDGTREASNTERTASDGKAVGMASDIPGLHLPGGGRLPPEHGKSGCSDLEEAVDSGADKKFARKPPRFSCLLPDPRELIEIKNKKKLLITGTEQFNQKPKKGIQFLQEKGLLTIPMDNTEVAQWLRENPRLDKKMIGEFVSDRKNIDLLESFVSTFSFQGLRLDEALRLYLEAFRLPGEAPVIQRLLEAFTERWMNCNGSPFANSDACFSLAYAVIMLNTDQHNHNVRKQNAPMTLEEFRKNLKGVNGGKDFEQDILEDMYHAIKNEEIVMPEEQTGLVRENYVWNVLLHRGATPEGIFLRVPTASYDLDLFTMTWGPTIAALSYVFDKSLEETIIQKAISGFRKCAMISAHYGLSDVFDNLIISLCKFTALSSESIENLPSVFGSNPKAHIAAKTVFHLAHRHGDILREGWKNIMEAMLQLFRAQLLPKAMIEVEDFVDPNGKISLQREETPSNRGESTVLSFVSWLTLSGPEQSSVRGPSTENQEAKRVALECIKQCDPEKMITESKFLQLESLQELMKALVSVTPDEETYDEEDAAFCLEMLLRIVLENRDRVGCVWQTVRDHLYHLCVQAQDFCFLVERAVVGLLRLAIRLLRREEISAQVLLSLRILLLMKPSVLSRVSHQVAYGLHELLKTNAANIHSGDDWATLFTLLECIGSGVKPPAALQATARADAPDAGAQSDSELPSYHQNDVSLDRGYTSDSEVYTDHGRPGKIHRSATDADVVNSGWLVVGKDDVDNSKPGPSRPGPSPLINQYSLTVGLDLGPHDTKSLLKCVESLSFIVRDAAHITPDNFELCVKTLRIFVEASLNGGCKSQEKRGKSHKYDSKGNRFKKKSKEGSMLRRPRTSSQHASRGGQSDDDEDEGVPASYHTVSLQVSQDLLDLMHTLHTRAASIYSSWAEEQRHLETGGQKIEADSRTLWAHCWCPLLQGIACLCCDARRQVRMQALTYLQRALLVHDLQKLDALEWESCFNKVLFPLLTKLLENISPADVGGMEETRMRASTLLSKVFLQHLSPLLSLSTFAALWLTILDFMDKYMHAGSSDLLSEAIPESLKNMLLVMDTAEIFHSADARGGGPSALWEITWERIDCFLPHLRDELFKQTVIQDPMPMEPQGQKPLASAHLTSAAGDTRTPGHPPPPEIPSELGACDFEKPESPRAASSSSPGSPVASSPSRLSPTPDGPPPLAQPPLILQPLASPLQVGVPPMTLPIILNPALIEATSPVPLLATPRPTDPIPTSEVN
Sequence of UniProt P78417 (P78417 whole entry, looked up): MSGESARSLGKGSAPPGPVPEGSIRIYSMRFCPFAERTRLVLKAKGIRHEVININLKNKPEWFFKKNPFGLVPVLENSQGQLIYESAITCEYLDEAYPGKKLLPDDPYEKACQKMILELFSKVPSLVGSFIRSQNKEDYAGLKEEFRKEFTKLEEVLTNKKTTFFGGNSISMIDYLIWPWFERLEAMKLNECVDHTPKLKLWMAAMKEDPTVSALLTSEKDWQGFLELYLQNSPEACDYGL
Sequence of UniProt Q8IVV7 (Q8IVV7 whole entry, looked up): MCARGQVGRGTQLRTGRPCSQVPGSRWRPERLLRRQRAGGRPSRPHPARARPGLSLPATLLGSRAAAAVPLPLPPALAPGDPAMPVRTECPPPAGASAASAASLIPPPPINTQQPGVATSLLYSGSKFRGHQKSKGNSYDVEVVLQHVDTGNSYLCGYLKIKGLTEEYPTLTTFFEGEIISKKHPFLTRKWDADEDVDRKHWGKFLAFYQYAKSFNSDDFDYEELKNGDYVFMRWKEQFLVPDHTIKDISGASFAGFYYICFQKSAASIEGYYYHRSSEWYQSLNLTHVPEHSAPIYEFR
Sequence of UniProt P63218 (P63218 whole entry, looked up): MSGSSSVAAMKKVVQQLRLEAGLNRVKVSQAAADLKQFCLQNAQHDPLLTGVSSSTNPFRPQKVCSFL
Sequence of UniProt P60520 (P60520 whole entry, looked up): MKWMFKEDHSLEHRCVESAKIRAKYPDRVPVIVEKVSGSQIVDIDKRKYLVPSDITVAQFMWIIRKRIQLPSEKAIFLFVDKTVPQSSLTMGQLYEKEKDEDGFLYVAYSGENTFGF

| Target | log2 fold change |
| --- | --- |
| GDPD1 (UniProt Q8N9F7) | 0.034 |
| IFITM3 (UniProt Q01628) | -0.014 |
| FBL (UniProt P22087) | 0.074 |
| GBF1 (UniProt Q92538) | 0.003 |
| GYS1 (UniProt P13807) | 0.054 |
| GGT7 (UniProt Q9UJ14) | 0.032 |
| HDAC2 (UniProt Q92769) | 0.111 |
| IFNGR1 (UniProt P15260) | 0.03 |
| GAPVD1 isoform 6 (UniProt Q14C86) | -0.018 |
| GNG5 (UniProt P63218) | 0.018 |
| FBXO7 (UniProt Q9Y3I1) | 0.024 |
| HOOK3 (UniProt Q86VS8) | 0.024 |
| GABPA (UniProt Q06546) | -0.041 |
| FUCA2 (UniProt Q9BTY2) | 0.006 |
| GID4 (UniProt Q8IVV7) | 0.009 |
| HAUS4 (UniProt Q9H6D7) | -0.002 |
| GLRX3 (UniProt O76003) | -0.018 |
| GABARAPL2 (UniProt P60520) | -0.055 |

| Target | log2 fold change |
| --- | --- |
| GALNT1 (UniProt Q10472) | -0.007 |
| GSTT1 (UniProt P30711) | 0.026 |
| FANCI (UniProt Q9NVI1) | -0.037 |
| FUT8 (UniProt Q9BYC5) | 0.049 |
| GTF2E2 (UniProt P29084) | 0.012 |
| HSPA8 (UniProt P11142) | -0.008 |
| GEMIN5 (UniProt Q8TEQ6) | 0.005 |
| FAM91A1 (UniProt Q658Y4) | -0.043 |
| FUBP3 (UniProt Q96I24) | 0.006 |
| HDDC2 (UniProt Q7Z4H3) | -0.038 |
| FRA10AC1 isoform 3 (UniProt Q70Z53) | 0.073 |
| GSTO1 (UniProt P78417) | 0.007 |
| HLTF (UniProt Q14527) | -0.001 |
| HIKESHI (UniProt Q53FT3) | -0.027 |
| HSPA8 (UniProt E9PK54) | -0.001 |
| FASTKD1 (UniProt Q53R41) | 0.07 |
| FIBP (UniProt O43427) | -0.011 |
